Results: PubChem BioAssay (Tox21)
Records with an inconclusive call do not appear. Activity calls are given as the source filed them. Unless noted, calls follow the shape of the dose curve; as a rule, active = well fitted curve in the direction sought with a large enough effect in the repeat runs; inconclusive = weak or mixed curves; inactive = no such curve, though single readings can be large; an effect the other way counts as inactive or inconclusive.

Tests used:
[1] = A CellTox Green Cytotoxicity Assay to monitor cytotoxicity in HepG2 cells - 24 hour (AID 1224878); also: nearly all actives have a fitted effect of over 45% in size
How it was run: (§1)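 Real-time cytotoxicity: fluorescence of a cell-impermeant cyanine dye binding DNA of dead HepG2 cells, measured repeatedly (0–40 h) during compound exposure at 37 C. Cells seeded 600/well with reagent, dosed after 5 h.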

[2] = A CellTox Green Cytotoxicity Assay to monitor cytotoxicity in HepG2 cells - 40 hour (AID 1224879); also: nearly all actives have a fitted effect of over 40% in size
How it was run: as §1

[3] = qHTS RealTime-Glo MT Cell Viability Assay in HEK293 cells - 0 hour (AID 1224880); also: top concentration of the series differs between compounds; nearly all actives have a fitted effect of over 45% in size
How it was run: (§2)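 Luminescence, which tracks viable cell number through reduction of the prosubstrate to a NanoLuc substrate, was read over continuous 37 C culture. Cells (600/well) were premixed with reagent and rested 5 h before 23 nL of compound in DMSO was pinned.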

[4] = A CellTox Green Cytotoxicity Assay to monitor cytotoxicity in HEK293 cells - 32 hour (AID 1224881); also: nearly all actives have a fitted effect of over 40% in size
How it was run: (§3)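 Fluorescence from a DNA-binding dye excluded by viable cells was measured repeatedly in the same HEK293 wells (600 cells/well) during continuous compound exposure at 37 C. Each assay gives one read point: 0, 8, 16, 24, 32 or 40 h.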

[5] = A CellTox Green Cytotoxicity Assay to monitor cytotoxicity in HepG2 cells - 0 hour (AID 1224882); also: nearly all actives have a fitted effect of over 35% in size
How it was run: as §1

[6] = A CellTox Green Cytotoxicity Assay to monitor cytotoxicity in HepG2 cells - 32 hour (AID 1224883); also: nearly all actives have a fitted effect of over 50% in size
How it was run: as §1

[7] = A CellTox Green Cytotoxicity Assay to monitor cytotoxicity in HEK293 cells - 8 hour (AID 1224884); also: nearly all actives have a fitted effect of over 35% in size
How it was run: as §3

[8] = qHTS RealTime-Glo MT Cell Viability Assay in HepG2 cells - 16 hour (AID 1224885); also: nearly all actives have a fitted effect of over 50% in size
How it was run: (§4)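 Viability was tracked continuously by NanoLuc luminescence from prosubstrate reduced by living HepG2 cells, at successive time points over 40 h of compound exposure. Cells with reagent were preincubated 5 h at 37 °C before compound addition.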

[9] = qHTS RealTime-Glo MT Cell Viability Assay in HEK293 cells - 24 hour (AID 1224886); also: top concentration of the series differs between compounds; nearly all actives have a fitted effect of over 50% in size
How it was run: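 Viability tracked continuously by luminescence as live cells reduce a prosubstrate for NanoLuc; HEK293 cells preincubated 5 h, compound-treated at 37 C, and read at 0, 8, 16, 24, 32 and 40 h.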

[10] = qHTS RealTime-Glo MT Cell Viability Assay in HEK293 cells - 8 hour (AID 1224887); also: top concentration of the series differs between compounds; nearly all actives have a fitted effect of over 50% in size
How it was run: as §2

[11] = A CellTox Green Cytotoxicity Assay to monitor cytotoxicity in HEK293 cells - 16 hour (AID 1224888); also: nearly all actives have a fitted effect of over 35% in size
How it was run: as §3

[12] = qHTS RealTime-Glo MT Cell Viability Assay in HepG2 cells - 0 hour (AID 1224889); also: nearly all actives have a fitted effect of over 50% in size
How it was run: as §4

[13] = A CellTox Green Cytotoxicity Assay to monitor cytotoxicity in HepG2 cells - 8 hour (AID 1224890); also: nearly all actives have a fitted effect of over 45% in size
How it was run: as §1

[14] = qHTS assay to identify small molecule antagonists of the estrogen receptor alpha (ER-alpha) signaling pathway using the BG1 cell line in the presence of 0.1 nM 17-beta-estradiol - cell viability counter screen (AID 1259241); also: nearly all actives have a fitted effect of over 40% in size
How it was run: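 In this screen, hormone-deprived VM7Luc4E2 cells were seeded at 4,000 per well, dosed with compound and 0.1 nM estradiol final, and incubated 22 hr at 37C and 5% CO2; fluorogenic live-cell protease signal reported viability.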

[15] = qHTS assay to identify small molecule antagonists of the androgen receptor (AR) signaling pathway using the MDA cell line in the presence of 0.5 nM R1881 - cell viability counter screen (AID 1259242); also: nearly all actives have a fitted effect of over 45% in size
How it was run: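 Live-cell protease activity was measured by CellTiter-Fluor fluorescence after 30 min. Before that, MDA-kb2 MMTV-luciferase cells had 16 hr at 37C without CO2, exposed to test compounds and 0.5 nM R1881 final.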

[16] = target: Androgen receptor (Homo sapiens) (UniProt P10275); assay: qHTS assay to identify small molecule antagonists of the androgen receptor (AR) signaling pathway using the MDA cell line in the presence of 0.5 nM R1881 (AID 1259243); also: nearly all actives have a fitted effect of over 50% in size
How it was run: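 Luminescent reporter readout (ONE-Glo, 30 min, room temperature) after 16 hr co-treatment of MDA-kb2 cells with test compounds and 0.5 nM R1881 final, at 37C without CO2. The MMTV-driven luciferase responds to both AR and GR.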

[17] = target: Estrogen receptor (Homo sapiens) (UniProt P03372); assay: qHTS assay to identify small molecule antagonists of the estrogen receptor alpha (ER-alpha) signaling pathway using the BG1 cell line in the presence of 0.1 nM 17-beta-estradiol (AID 1259244); also: nearly all actives have a fitted effect of over 50% in size
How it was run: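 Luciferase luminescence (ONE-Glo, 30 min at room temperature) was read after 22 hr at 37C exposure to compounds plus 17beta-estradiol at 0.1 nM final. Cells were VM7Luc4E2 with endogenous ER-alpha and an ERE-driven luciferase, pre-cultured 5 days in hormone-depleted medium.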

[18] = qHTS assay to identify small molecule HDAC inhibitors (AID 1259364)
How it was run: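 Luminescence read after 30 min room-temperature HDAC-Glo incubation measures cellular class I/II HDAC activity. Compounds were applied for 2 hr at 37 C to HCT-116 wild-type cells seeded the day before.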

[19] = qHTS assay to identify small molecule HDAC inhibitors - cell viability counter screen (AID 1259365)
How it was run: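 Measured quantity is CellTiter-Glo luminescence from wild-type HCT-116 cells after compound incubation of 2hr at 37C, 5% CO2; reagent developed 30min at room temperature.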

[20] = qHTS assay to identify small molecule phospholipidosis (PLD) inducers (AID 1259344; active = well fitted curve in the direction sought with a large enough effect; an effect the other way counts as inactive or inconclusive)
How it was run: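 Read-out is LipidTOX Red fluorescence (ex 595/em 615) imaged in HepG2 cells after 24 h compound exposure at 37 C, with Hoechst nuclear counterstain (ex 352/em 461) allowing per-cell normalisation.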

Measured: Potency

Sequence of Estrogen receptor (Homo sapiens) (P03372 whole entry, looked up): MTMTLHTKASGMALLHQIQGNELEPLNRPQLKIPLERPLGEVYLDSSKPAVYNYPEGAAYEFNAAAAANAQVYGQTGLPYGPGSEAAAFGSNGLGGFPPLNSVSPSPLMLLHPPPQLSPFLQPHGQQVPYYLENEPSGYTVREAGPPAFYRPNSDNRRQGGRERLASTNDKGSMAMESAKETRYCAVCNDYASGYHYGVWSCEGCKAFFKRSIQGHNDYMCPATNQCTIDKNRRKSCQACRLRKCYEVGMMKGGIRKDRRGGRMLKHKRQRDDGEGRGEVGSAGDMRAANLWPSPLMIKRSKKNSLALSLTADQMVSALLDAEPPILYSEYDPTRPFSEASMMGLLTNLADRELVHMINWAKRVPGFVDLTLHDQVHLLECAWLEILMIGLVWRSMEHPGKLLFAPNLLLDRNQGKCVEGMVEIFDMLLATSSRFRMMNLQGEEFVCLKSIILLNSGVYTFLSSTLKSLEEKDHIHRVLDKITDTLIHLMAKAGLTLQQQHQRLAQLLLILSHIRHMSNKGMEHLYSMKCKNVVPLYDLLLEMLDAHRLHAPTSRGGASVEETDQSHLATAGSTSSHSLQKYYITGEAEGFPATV
Sequence of Androgen receptor (Homo sapiens) (P10275 whole entry, looked up): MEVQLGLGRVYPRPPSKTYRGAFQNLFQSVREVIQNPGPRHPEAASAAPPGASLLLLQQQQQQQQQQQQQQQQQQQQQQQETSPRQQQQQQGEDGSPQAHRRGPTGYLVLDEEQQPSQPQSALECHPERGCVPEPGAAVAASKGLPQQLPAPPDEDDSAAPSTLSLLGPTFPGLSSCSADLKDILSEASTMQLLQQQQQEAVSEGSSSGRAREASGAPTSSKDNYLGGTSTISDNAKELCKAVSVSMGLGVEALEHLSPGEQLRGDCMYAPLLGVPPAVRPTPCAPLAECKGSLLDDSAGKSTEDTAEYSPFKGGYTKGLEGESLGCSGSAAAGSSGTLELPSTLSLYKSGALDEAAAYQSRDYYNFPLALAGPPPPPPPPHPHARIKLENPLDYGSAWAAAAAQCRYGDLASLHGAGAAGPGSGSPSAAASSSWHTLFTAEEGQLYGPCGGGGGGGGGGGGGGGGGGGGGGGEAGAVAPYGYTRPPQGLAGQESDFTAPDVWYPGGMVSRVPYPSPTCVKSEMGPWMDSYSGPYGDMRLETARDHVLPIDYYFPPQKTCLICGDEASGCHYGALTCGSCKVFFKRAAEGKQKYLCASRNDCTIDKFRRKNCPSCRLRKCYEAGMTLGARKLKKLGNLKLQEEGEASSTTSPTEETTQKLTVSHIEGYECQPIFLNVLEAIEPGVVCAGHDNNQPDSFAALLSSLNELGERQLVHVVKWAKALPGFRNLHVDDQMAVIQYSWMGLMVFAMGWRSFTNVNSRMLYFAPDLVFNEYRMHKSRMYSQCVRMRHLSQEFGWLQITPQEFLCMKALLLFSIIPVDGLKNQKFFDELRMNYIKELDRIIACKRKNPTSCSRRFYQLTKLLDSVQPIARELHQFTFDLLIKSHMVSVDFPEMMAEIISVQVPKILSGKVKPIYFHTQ

CC(=O)/C=C/C=C1/C2CCC(C2)C1(C)C (centres undefined)
not listed: [20]
inactive: all other assays above

CNC(C)=O
not listed: [16] | [20]
inactive: all other assays above

Cc1cc(=O)oc2cc(O[C@@H]3SC[C@@H](O)[C@H](O)[C@H]3O)ccc12
not listed: [19] | [20]
inactive: all other assays above

CC(C)(O)c1ccc(C(C)(C)O)cc1
not listed: [16] | [20]
inactive: all other assays above

O=C(O)CCCCCCCCCC(=O)O
not listed: [19] | [20]
inactive: all other assays above

Cc1ccccc1C#N
not listed: [16] | [19] | [20]
inactive: all other assays above

O=C(O)/C=C(\CC(=O)O)C(=O)O
not listed: [16]
inactive: all other assays above

O=C(O)COc1ccc2ccccc2c1
not listed: [16] | [19] | [20]
inactive: all other assays above
